# The list shows a part of the results. A number with no mark means an inactive call. The source made the active and inactive calls.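 Rule for the calls: active = inhibition of the enzyme GSTO1 above about 75% (limit read from the data); inactive = inhibition below that limit.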
# Target: Glutathione S-transferase omega-1 (Homo sapiens) (UniProt P78417)
# Assay: inhibitors of purified human GSTO1, late-stage follow-up, biochemical, gel ABPP, SE-Rh probe, percent inhibition (AID 463110)
# Conditions: recombinant GSTO1, gel ABPP SE-Rh probe fluorescence; at 1 µM; stronger effect = higher value
# Glutathione S-transferase omega-1 (Homo sapiens), sequence (P78417 whole entry, looked up): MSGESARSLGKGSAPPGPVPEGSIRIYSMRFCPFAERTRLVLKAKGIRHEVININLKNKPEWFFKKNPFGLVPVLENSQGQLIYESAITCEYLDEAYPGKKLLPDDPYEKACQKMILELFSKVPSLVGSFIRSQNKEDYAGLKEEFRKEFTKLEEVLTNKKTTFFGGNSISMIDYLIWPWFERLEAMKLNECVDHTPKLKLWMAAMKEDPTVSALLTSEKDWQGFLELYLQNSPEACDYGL
row,Structure (SMILES),inhibition
1,Cc1ccc(N(Cc2cc(=O)[nH]c3ccccc23)C(=O)CCl)cc1,36%
2,O=C(c1[nH]ncc1-c1ccc(Cl)cc1)C1CO1 (stereo not given),29%
3,O=c1cc(CCl)nc2scc(-c3ccccc3)n12,82% (active)
4,CCC1(CC)Cc2ccccc2-c2nc(CCl)[nH]c(=O)c21,79% (active)
5,COc1ccc(C(C(=O)NC2CCCCC2)N(C(=O)CCl)c2ccccc2Cl)cc1 (stereo not given),23%

# Reference: PubChem BioAssay AID463110 (The Scripps Research Institute Molecular Screening Center, 2010)
